The campaign covered roughly 280,000 compounds. About 2,600 (0.93%) were called active. Entries that show only a call come without a potency. Inconclusive results (about 8%) are left out. This is one part of a sample in which actives are shown more often than they occur. Calls come from the whole dose curve; as a rule, active = well fitted curve in the direction sought with a large enough effect; inconclusive = small, poorly fitted or top-dose-only effect; inactive = flat fitted curve, though single readings scatter.
test: Counterscreen qHTS for Inhibitors of Tau Fibril Formation, Fluorescence Polarization; details: tau K18 P301L (four-repeat tau fragment) Alexa594 fluorescence, heparin fibrillization; series mostly up to 57.7 µM; note: nearly all actives have a fitted effect of over 55% in size
Outline: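 Human K18 P301L tau (15 uM unlabeled plus 0.24 uM Alexa 594-labeled, final) in 100 mM sodium acetate pH 7 was mixed with compound and 20 uM heparin and incubated 6 hr at 37 C.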
Potency is the fitted concentration of half-maximal effect; tags give direction and shape of the fitted curve or compound fluorescence and quenching.

Row | Structure (SMILES) | Potency
1 | COc1cc(/C=N\Nc2nc(-c3cccs3)c(NC(C)=O)s2)ccc1O | 17.8 µM [quencher] (active)
2 | CCCCCn1c(=O)[nH]c2cc(C(=O)Nc3cc(C)cc(C)c3)ccc2c1=O | inactive
3 | COc1ccccc1Oc1nc(-c2cccnc2)nc2ccccc12 | inactive
4 | CCOc1ccc(NC(=O)c2c(NC(=O)Cc3ccccc3)sc3c2CCCCC3)cc1 | inactive
5 | CCOc1ccc2nc(Nc3nc4ccc(NC(C)=O)cc4s3)sc2c1 | 15.8 µM [quencher] (active)
6 | CSc1nc(Nc2ccc(F)cc2)cc(-c2ccccc2)n1 | 7.08 µM [quencher] (active)
7 | CCN1/C(=C/C(=S)Nc2ccccc2)Sc2ccccc21 | 10 µM [quencher] (active)
8 | Cc1ccc2nc(-c3cccnc3)c(NC3CCCC3)n2c1 | inactive
9 | COc1cccc2sc(Nc3nc(C)c(C(C)=O)s3)nc12 | inactive
10 | CSc1ccccc1-c1nnc(NC(=O)c2ccc3c(c2)OCCO3)o1 | inactive
11 | CCN(CC)C(=O)CSc1nc2cc3c(cc2c(=O)n1CCCC(=O)NCc1ccc2c(c1)OCO2)OCO3 | inactive
12 | CC(CCCc1ccccc1)NC(=O)c1nn(-c2ccc(Cl)cc2)nc1CO (stereo not given) | inactive
13 | COc1ccc(-c2c(C)cc3oc(=O)cc(-c4ccccc4)c3c2C)cc1OC | inactive
14 | C[n+]1ccc(/C=C/c2c[nH]c3ccccc23)cc1 | inactive
15 | Cc1ccc(CN2CCc3nc(N4CCN(C)CC4)ncc3C2)cc1 | inactive
16 | C/C(=N\Nc1cccc(C(=O)O)c1)c1ccc2c(c1)Nc1ccccc1S2 | 11.2 µM [quencher] (active)
17 | Cn1c(=O)c2c(ncn2CC(=O)Nc2cccc(C(F)(F)F)c2)n(C)c1=O | inactive
18 | Clc1ccc(Nc2ncnc3c2nnn3Cc2ccccc2)cc1 | inactive

Row | Structure (SMILES) | Potency
19 | O=C(O)c1cccc(S(=O)(=O)Nc2ccc(O)cc2Sc2nc3ccccc3s2)c1 | inactive
20 | CCOC(=O)c1[nH]c(C)c(CCC(=O)N2CCN(c3ccccc3)CC2)c1C | inactive
21 | COc1ccc(CCNC(=O)Cn2c(=O)cc(C(F)(F)F)c3c(C)nn(C)c32)c(OC)c1 | inactive
22 | COc1ccc(CCNC(=O)c2c3c(nc4ccccc24)C(=O)N(C2CCCCC2)C3)cc1OC | inactive
23 | COc1ccc2nc(Nc3nc(-c4ccncc4)cs3)sc2c1 | 17.8 µM [quencher] (active)
24 | CCCCN(CC)CCCNC(=O)c1nn(C)c2c1CSc1ccccc1-2 | inactive
25 | Cn1c(SCC(=O)N2CCCc3ccccc32)ncc(C(=O)Nc2ccc(F)cc2)c1=O | inactive
26 | CCCCNC(=O)CCNC(=O)c1ccc(C(C)(C)C)cc1 | inactive
27 | CCOC(=O)c1c(NC(=O)CSc2cn(CC)c3ccccc23)sc2c1CCC2 | inactive
28 | COc1ccc(/C=N/N=C/c2c[nH]c(=O)c(C#N)c2Nc2ccccc2)cc1 | inactive
29 | CC(=O)Nc1ccc(NC(=O)CSc2ncnc3c2cnn3Cc2ccccc2)cc1 | inactive
30 | COc1ccc(S(=O)(=O)NC(C)C(=O)Nc2cccc([N+](=O)[O-])c2)cc1 (stereo not given) | inactive
31 | O=C(Cn1c(=O)n(-c2ccc(F)cc2)c(=O)c2sccc21)Nc1cccc(C(F)(F)F)c1 | inactive
32 | CN=c1scc(-c2cc(OC)ccc2OC)n1/N=C/c1c(C)[nH]c2ccccc12 | 12.6 µM [quencher] (active)
33 | COc1ccc2c(c1OC)C(=O)c1ccccc1C2=O | inactive
34 | O=C1Cc2cc(S(=O)(=O)Nc3ccc(OC(F)(F)F)cc3)cc3c2N1CCC3 | inactive
35 | Oc1ccc(N2CCN(C(=S)NCc3ccccc3)CC2)cc1 | inactive

— PubChem BioAssay AID1463 (National Center for Advancing Translational Sciences (NCATS), 2008)
